This is an account of results in PubChem BioAssay (Tox21).

A short description of assay [1]: qHTS assay for small molecule agonists of the p53 signaling pathway (AID 651631; calls by dose curve; also: nearly all actives have a fitted effect of over 15% in size). An outline of the steps: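 HCT-116 cells carrying a stable p53 response element–beta-lactamase reporter were plated, rested 5 h at 37 °C, then exposed to compound in DMSO for 16 h at 37 °C; reporter activity was read as FRET substrate fluorescence after 2 h at room temperature.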
For orientation: Quantitative high-throughput screening tests each substance at several concentrations.

A short description of assay [2]: qHTS assay for small molecules that induce genotoxicity in human embryonic kidney cells expressing luciferase-tagged ATAD5 (AID 651632). Also: nearly all actives have a fitted effect of over 15% in size. Also: potency is read from the fitted curve at half-maximal effect. An outline of the steps: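 Test compounds were delivered by pin tool onto HEK293T reporter cells (2,000/well) expressing ATAD5 fused to luciferase. After 16 hr at 37C, 5% CO2, Amplite was added for 30 min at room temperature and luminescence was measured.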

Assay [3] can be described thus: qHTS assay for small molecule agonists of the p53 signaling pathway - cell viability (AID 651633; calls by dose curve; also: nearly all actives have a fitted effect of over 30% in size). A digest of the protocol:
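p53RE-bla cells were treated with compound for 16 hours at 37 C. Cytotoxicity was then measured as CellTiter-Glo luminescence after 30 min at room temperature.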

Assay [4] in a line: qHTS assay for small molecules that induce genotoxicity in human embryonic kidney cells expressing luciferase-tagged ATAD5 - cell viability (AID 651634; calls by dose curve; also: nearly all actives have a fitted effect of over 25% in size). An outline of the steps: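 Quantitative high-throughput format. HEK293T cells expressing ATAD5 fused to luciferase were plated at 2,000 cells/well and treated 15.5 hr with compound versus DMSO. Viability was determined by fluorescent live-cell protease substrate, 30 min at 37C.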

A short description of assay [5]: qHTS assay for small molecule disruptors of the mitochondrial membrane potential - cell viability (AID 720634; calls by dose curve;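 also: human HepG2 liver cancer cells; nearly all actives have a fitted effect of over 20% in size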). A digest of the protocol: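 Same-well counter-screen: following the MMP dye addition, CellTiter-Glo was added to 1 hr compound-treated HepG2 cells and luminescence read after 30 min at room temperature.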
The nature of assay [6]: qHTS assay for small molecule disruptors of the mitochondrial membrane potential (AID 720635). An outline of the steps:
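HepG2 cells exposed to compound 1 hr at 37C, then Mito-MPS dye 30 min. Ratio read of aggregate (540/590 nm) versus monomer (490/535 nm) fluorescence.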

A short description of assay [7]: qHTS assay to test for compound auto fluorescence at 590 nm (red) in HepG2 cells (AID 720674). A digest of the protocol:
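HepG2 cells, 2,000 per well in MEM with 10% FBS, attached overnight at 37 C, then got 23 nL compound or DMSO. After 1 hr at 37 C, 5% CO2, red fluorescence was read at 540/590 nm against Rose Bengal sodium as reference.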

Assay [8] can be described thus: qHTS assay to test for compound auto fluorescence at 460 nm (blue) in HEK293 cells (AID 720678). A digest of the protocol: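 After cell attachment (4-5 hr, 37C), compounds were pinned onto HEK293 monolayers in 10% dialyzed FBS medium. The blue channel (405/460 nm) was read following overnight culture. Equivalency was calculated against triamterene.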
Assay [9] is described as follows: qHTS assay to test for compound auto fluorescence at 590 nm (red) in HEK293 cells (AID 720679). An outline of the steps:
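Plates of HEK293 cells (10% dialyzed FBS) are treated with 23 nL compound or DMSO vehicle after a 4-5 hr attachment period, incubated overnight at 37C, and read for red fluorescence at 540/590nm.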

Assay [10] can be described thus: qHTS assay to test for compound auto fluorescence at 535 nm (green) in HEK293 cells (AID 720680).
A short description of assay [11]: qHTS assay to test for compound auto fluorescence at 460 nm (blue) in HEK293 cell free culture (AID 720681). An outline of the steps:
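Compounds were added to cell-free DMEM with 10% FBS and fluorescence read directly. The blue channel used 405 nm excitation and 460 nm emission, with triamterene as the reference fluorophore.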

Assay [12] can be described thus: qHTS assay to test for compound auto fluorescence at 590 nm (red) in HEK293 cell free culture (AID 720683). An outline of the steps:
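Cell-free wells of DMEM with 10% FBS received compound, and intrinsic fluorescence was read at excitation/emission 540/590 nm. Values expressed as equivalence to Rose Bengal sodium.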

The nature of assay [13]: qHTS assay to test for compound auto fluorescence at 590 nm (red) in HepG2 cell free culture (AID 720684). An outline of the steps: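 Rose Bengal sodium served as the reference for red signal. Test compounds were dispensed into serum-containing MEM (10% FBS) without cells, and plates were read at 540/590 nm.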
Assay [14] in a line: qHTS assay to test for compound auto fluorescence at 460 nm (blue) in HepG2 cell free culture (AID 720685). An outline of the steps:
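Cell-free plates of MEM plus 10% FBS received 23 nL compound or DMSO vehicle; blue-channel (405/460 nm) intensity scored against triamterene as reference fluorophore.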

Assay [15] can be described thus: qHTS assay to test for compound auto fluorescence at 535 nm (green) in HepG2 cell free culture (AID 720686).
Assay [16] in a line: qHTS assay to test for compound auto fluorescence at 460 nm (blue) in HepG2 cells (AID 720687). A digest of the protocol: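 HepG2 cells in MEM with 10% FBS, attached overnight at 37 C, were exposed to compound or DMSO for 1 hr at 37 C, 5% CO2. Blue fluorescence was read at 405/460 nm, with triamterene as reference fluorophore.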
Assay [17] deals with Glucocorticoid receptor (Homo sapiens) (UniProt P04150). In words: qHTS assay to identify small molecule agonists of the glucocorticoid receptor (GR) signaling pathway (AID 720691; active = well fitted activation curve with a large enough effect in the signal ratio in the repeat runs, not every such curve was filed as active; inconclusive = weak or mixed curves, or effect the other way; inactive = no such curve, though single readings can be large or run the other way; the % refers to the signal ratio; also: potency is read from the fitted curve at half-maximal effect). The following applies: GR-bla HeLa, beta-lactamase reporter ratio, 18 h; activation: at 62.4 µM (top of the series). An outline of the steps: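 A HeLa cervical cancer line expressing GR and a glucocorticoid response element-driven beta-lactamase gene is treated with compounds for 18 h; LiveBLAzer B/G FRET substrate is then applied and fluorescence read.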
Sequence of Glucocorticoid receptor (Homo sapiens) (P04150 whole entry, looked up): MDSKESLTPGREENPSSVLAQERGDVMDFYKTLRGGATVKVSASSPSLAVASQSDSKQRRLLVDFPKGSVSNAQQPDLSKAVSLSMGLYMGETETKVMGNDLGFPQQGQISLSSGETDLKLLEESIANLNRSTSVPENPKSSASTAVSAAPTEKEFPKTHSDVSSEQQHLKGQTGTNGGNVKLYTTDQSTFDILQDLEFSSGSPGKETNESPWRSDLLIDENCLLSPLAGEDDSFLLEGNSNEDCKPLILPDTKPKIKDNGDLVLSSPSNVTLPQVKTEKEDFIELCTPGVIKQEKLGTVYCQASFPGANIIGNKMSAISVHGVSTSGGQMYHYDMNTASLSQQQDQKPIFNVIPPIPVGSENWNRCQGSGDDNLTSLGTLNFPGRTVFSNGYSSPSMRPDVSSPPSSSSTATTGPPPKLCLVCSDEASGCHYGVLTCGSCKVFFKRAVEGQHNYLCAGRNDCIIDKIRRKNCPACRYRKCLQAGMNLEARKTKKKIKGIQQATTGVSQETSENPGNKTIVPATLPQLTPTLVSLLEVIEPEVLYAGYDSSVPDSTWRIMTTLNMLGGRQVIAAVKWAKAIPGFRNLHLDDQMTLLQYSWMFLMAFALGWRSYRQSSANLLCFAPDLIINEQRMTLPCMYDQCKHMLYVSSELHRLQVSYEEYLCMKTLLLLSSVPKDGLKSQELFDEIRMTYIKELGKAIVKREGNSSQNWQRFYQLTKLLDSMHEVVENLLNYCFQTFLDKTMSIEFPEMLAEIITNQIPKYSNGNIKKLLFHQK

For assay [18] the target is unchanged. In words: qHTS assay to identify small molecule antagonists of the glucocorticoid receptor (GR) signaling pathway (AID 720692; active = well fitted inhibition curve with a large enough effect in the signal ratio in the repeat runs, not every such curve was filed as active; inconclusive = weak or mixed curves, or effect the other way; inactive = no such curve, though single readings can be large or run the other way; the % refers to the signal ratio). An outline of the steps:
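GRE-bla HeLa line, dex-stimulated (5 nM final). Compound exposure 18 h, 37 C. Beta-lactamase FRET read after 2 h RT substrate.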

The nature of assay [19]: qHTS assay to test for compound auto fluorescence at 535 nm (green) in HepG2 cells (AID 720675).
The nature of assay [20]: qHTS assay to test for compound auto fluorescence at 535 nm (green) in HEK293 cell free culture (AID 720682). A digest of the protocol: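 Read-out: 485/535 nm fluorescence intensity, calibrated against fluorescein. Medium only (DMEM + 10% FBS, no cells); test compound or DMSO vehicle added by pintool before plate reading.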

The source made the active and inactive calls. Unless noted, calls follow the shape of the dose curve; as a rule, active = well fitted curve in the direction sought with a large enough effect in the repeat runs; inconclusive = weak or mixed curves; inactive = no such curve, though single readings can be large; an effect the other way counts as inactive or inconclusive.

Regarding `CC(C)Cc1ccc([C@H](C)C(=O)O)cc1`, the Potency entry in assay [1], in assay [2], in [3], in assay [4], in assay [5] and in assay [6] was “inactive” throughout. The Potency result in assay [8], in [11], in assay [14], in [15], in [16] and in assay [17] was “inactive” in each case. In [18], the Potency result was “inactive”. The result in assay [7], in assay [9], in assay [10], in assay [12] and in assay [13] was inactive.
Consider `CC(=O)O[C@H]1C[C@@H]2CC[C@@H]3[C@H](CC[C@@]4(C)[C@H]3C[C@H]([N+]3(C)CCCCC3)[C@@H]4OC(C)=O)[C@@]2(C)C[C@@H]1[N+]1(C)CCCCC1`, for which the Potency result in assay [1], in assay [2], in [3], in assay [4], in assay [5] and in [19] was “inactive” throughout. The Potency entry in [8], in assay [11], in assay [14], in assay [15], in assay [16] and in [17] was “inactive” in each case. Also, in assay [18], the Potency entry is “inactive”. Besides, the result in assay [7], in assay [9], in assay [10], in assay [20] and in [12] was inactive.
Consider `CC(=O)OCC(=O)[C@@]1(O)CC[C@H]2[C@@H]3C[C@H](C)C4=CC(=O)C=C[C@]4(C)[C@H]3[C@@H](O)C[C@@]21C`, for which the Potency entry in assay [1], in [2], in assay [3], in assay [4], in [5] and in [6] was “inactive” each time. In addition, the Potency result in assay [8], in assay [11], in assay [14], in assay [15] and in assay [16] was “inactive” each time. For the same molecule, the outcome in assay [7], in assay [9], in assay [10], in assay [20] and in [12] was inactive. Further, in [17], the Potency was 134 nM [inconclusive] (active).
As to `N[C@@H](Cc1cnc[nH]1)C(=O)O`, the Potency result in assay [1], in [2], in assay [3], in assay [4], in assay [5] and in assay [19] was “inactive” in each case. Besides, the Potency entry in assay [8], in assay [11], in assay [14], in assay [15], in [16] and in [17] was “inactive” throughout. Besides, in assay [18], the Potency entry was “inactive”. For the same molecule, the call in assay [7], in assay [9], in assay [10], in [20], in assay [12] and in assay [13] was inactive.
Regarding `COc1ccc(/C=C/C(=O)Nc2ccccc2C(=O)O)cc1OC`, the Potency entry in assay [1], in assay [3], in assay [4], in [5], in assay [19] and in assay [8] was “inactive” in each case. Besides, the Potency result in assay [11], in assay [14], in [15], in [16] and in assay [17] was “inactive” each time. For the same molecule, the Potency in assay [2] is 1190 nM (active). For the same molecule, the molecule was classed as inactive in [7], in assay [9], in assay [10], in assay [20], in assay [12] and in assay [13].
Consider `CN1[C@@H](CC(=O)c2ccccc2)CCC[C@H]1C[C@H](O)c1ccccc1`, for which the Potency result in [1], in assay [2], in assay [3], in assay [4], in assay [5] and in assay [19] was “inactive” each time. Further, the Potency entry in [8], in assay [11], in [14], in assay [15] and in assay [16] was “inactive” each time. In addition, the result in assay [7], in assay [9], in assay [10], in assay [20], in assay [12] and in assay [13] was inactive.
